The supplement of paper PMC8728848
The sample as a whole holds a higher share of the strongest signals than the screen did.

How the values were obtained:
Assay in all cases: glycan array binding signal (z-score within array); higher = stronger binding
Conditions in all cases: glycan notation: IUPAC condensed, linker removed
Fuc(a1-2)Gal(b1-4)GlcNAc = biological target: Fuc(a1-2)Gal(b1-4)GlcNAc
In short: (§1)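 The Consortium for Functional Glycomics database supplied 3228 glycan arrays, of which those lacking an available protein sequence were dropped. The binding signal, a within-array Z-score, was averaged across arrays of the same protein sequence and across linkers. Negative scores can be read as non-binding.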

[1] = biological target: Fuc(a1-2)Gal(b1-4)GlcNAc(b1-2)[Fuc(a1-2)Gal(b1-4)GlcNAc(b1-4)]Man(a1-3)[Fuc(a1-2)Gal(b1-4)GlcNAc(b1-2)Man(a1-6)]Man(b1-4)GlcNAc(b1-4)GlcNAc
In short: as §1

[2] = biological target: Fuc(a1-2)Gal(b1-4)[Fuc(a1-3)]GlcNAc
In short: as §1

[3] = biological target: Fuc(a1-2)Gal6S(b1-3)GlcNAc
In short: as §1

[4] = biological target: Fuc(a1-2)[Gal(a1-3)]Gal(b1-3)GlcNAc(b1-6)GalNAc
In short: as §1

[5] = biological target: Fuc(a1-2)[Gal(a1-4)]Gal(b1-4)GlcNAc
In short: as §1

[6] = biological target: Fuc(a1-2)[GalNAc(a1-3)]Gal(b1-3)GlcNAc(b1-3)GalNAc
In short: as §1

Fuc(a1-3)GlcNAc = biological target: Fuc(a1-3)GlcNAc
In short: as §1

Gal(a1-3)Gal(b1-4)GlcNAc = biological target: Gal(a1-3)Gal(b1-4)GlcNAc
In short: as §1

[7] = biological target: Gal(a1-3)[Gal(a1-4)]Gal(b1-4)GlcNAc
In short: as §1

Gal(b1-2)Gal = biological target: Gal(b1-2)Gal
In short: as §1

[8] = biological target: Gal(b1-3)GlcNAc(b1-3)Gal(b1-4)GlcNAc(b1-6)[Gal(b1-3)GlcNAc(b1-3)]Gal(b1-4)Glc
In short: as §1

[9] = biological target: Gal(b1-4)GlcNAc(b1-2)Man(a1-3)Man(b1-4)GlcNAc(b1-4)GlcNAc
In short: as §1

[10] = biological target: Gal(b1-4)GlcNAc(b1-2)[Gal(b1-4)GlcNAc(b1-4)]Man(a1-3)[GlcNAc(b1-4)][Gal(b1-4)GlcNAc(b1-2)[Gal(b1-4)GlcNAc(b1-6)]Man(a1-6)]Man(b1-4)GlcNAc(b1-4)GlcNAc
In short: as §1

[11] = biological target: Gal(b1-4)GlcNAc(b1-3)Gal(b1-4)GlcNAc(b1-2)Man(a1-3)[Gal(b1-4)GlcNAc(b1-3)Gal(b1-4)GlcNAc(b1-2)Man(a1-6)]Man(b1-4)GlcNAc(b1-4)GlcNAc
In short: as §1

[12] = biological target: Gal(b1-4)GlcNAc(b1-3)Gal(b1-4)GlcNAc(b1-3)GalNAc
In short: as §1

[13] = biological target: Gal(b1-4)GlcNAc(b1-3)Gal(b1-4)GlcNAc(b1-3)[Gal(b1-4)GlcNAc(b1-3)Gal(b1-4)GlcNAc(b1-6)]GalNAc
In short: as §1

Gal(b1-6)Gal = biological target: Gal(b1-6)Gal
In short: as §1

Gal3S(b1-4)Glc = biological target: Gal3S(b1-4)Glc
In short: as §1

Gal3S(b1-4)GlcNAc = biological target: Gal3S(b1-4)GlcNAc
In short: as §1

[14] = biological target: Gal3S(b1-4)[Fuc(a1-3)]Glc6S
In short: as §1

Gal3S4S(b1-4)GlcNAc = biological target: Gal3S4S(b1-4)GlcNAc
In short: as §1

Gal6S(b1-4)GlcNAc = biological target: Gal6S(b1-4)GlcNAc
In short: as §1

[15] = biological target: GalNAc(b1-3)Gal(a1-6)Gal(b1-4)Glc
In short: as §1

[16] = biological target: GalNAc(b1-4)GlcNAc(b1-2)Man
In short: as §1

[17] = biological target: Glc(a1-4)Glc(a1-4)Glc(a1-4)Glc
In short: as §1

[18] = biological target: GlcNAc(a1-4)Gal(b1-4)GlcNAc(b1-3)Gal(b1-4)[Fuc(a1-3)]GlcNAc(b1-3)Gal(b1-4)[Fuc(a1-3)]GlcNAc
In short: as §1

[19] = biological target: GlcNAc(b1-3)Gal(b1-4)GlcNAc(b1-2)[GlcNAc(b1-3)Gal(b1-4)GlcNAc(b1-6)]Man(a1-6)[GlcNAc(b1-3)Gal(b1-4)GlcNAc(b1-2)Man(a1-3)]Man(b1-4)GlcNAc(b1-4)GlcNAc
In short: as §1

[20] = biological target: GlcNAc(b1-3)Gal(b1-4)GlcNAc(b1-3)Gal(b1-4)GlcNAc(b1-2)Man(a1-3)[GlcNAc(b1-3)Gal(b1-4)GlcNAc(b1-3)Gal(b1-4)GlcNAc(b1-2)Man(a1-6)]Man(b1-4)GlcNAc(b1-4)GlcNAc
In short: as §1

[21] = biological target: GlcNAc(b1-3)Gal(b1-4)GlcNAc(b1-3)[GlcNAc(b1-3)Gal(b1-4)GlcNAc(b1-3)]GalNAc
In short: as §1

B1: HA-00510 (Pseudomonas aeruginosa), Q02V39_PSEAB (protein)
chain: GVPIVNIATPNGAGLSNNHFRDYNVGANGLILNNATGKTQGTQLGGIILGNPNLKGQAAQVILNQVTGGNRSTLAGYTEVAGQSARVIVANPHGITCQGCGFINTPRATLTTGKPIMDGQRLERFQVDGGDIVVEGAELNVGNLEQFDLITRSAKLNAKLYAKNLNIVTGRNDVQADSLQATPRAADGSEKPQLAIDSSALGGMYAGAIRLVGTEQGVGVKLAGDMAASGGDIRIDASGKLSLAQASSQGDLKIAAQAVELNGKTYAGGSAEIRSAEELVNRQS
Fuc(a1-2)Gal(b1-4)GlcNAc
  glycan array binding signal (z-score): 0.548
[1]
  glycan array binding signal (z-score): 1.8
[2]
  glycan array binding signal (z-score): -0.457
[3]
  glycan array binding signal (z-score): -1.39
[4]
  glycan array binding signal (z-score): -0.268
[5]
  glycan array binding signal (z-score): 0.219
[6]
  glycan array binding signal (z-score): 2.45
Fuc(a1-3)GlcNAc
  glycan array binding signal (z-score): 0.219
Gal(a1-3)Gal(b1-4)GlcNAc
  glycan array binding signal (z-score): 0.209
[7]
  glycan array binding signal (z-score): 0.326
Gal(b1-2)Gal
  glycan array binding signal (z-score): -0.657
[8]
  glycan array binding signal (z-score): 0.121
[9]
  glycan array binding signal (z-score): -0.221
[10]
  glycan array binding signal (z-score): 0.347
[11]
  glycan array binding signal (z-score): 6.41
[12]
  glycan array binding signal (z-score): 3.26
[13]
  glycan array binding signal (z-score): 3.88
Gal(b1-6)Gal
  glycan array binding signal (z-score): -0.435
Gal3S(b1-4)Glc
  glycan array binding signal (z-score): 0.114
Gal3S(b1-4)GlcNAc
  glycan array binding signal (z-score): -0.217
[14]
  glycan array binding signal (z-score): 0.258
Gal3S4S(b1-4)GlcNAc
  glycan array binding signal (z-score): -0.526
Gal6S(b1-4)GlcNAc
  glycan array binding signal (z-score): -0.516
[15]
  glycan array binding signal (z-score): -0.551
[16]
  glycan array binding signal (z-score): -1.01
[17]
  glycan array binding signal (z-score): 0.18
[18]
  glycan array binding signal (z-score): 0.682
[19]
  glycan array binding signal (z-score): 0.061
[20]
  glycan array binding signal (z-score): 4.3
[21]
  glycan array binding signal (z-score): -0.255
